# Measured values as given in PubChem BioAssay (EPA / NIEHS).
# Active and inactive are the calls of the source. How the source made its calls: active means hit-call score of the fitted dose curve at least 0.9, where 1 is the maximum; inactive means score below 0.9.
# Columns and labels:
# [1] = ATG_GLI_CIS: Attagene CIS-FACTORIAL HepG2 Assay for human Zinc Finger Protein GLI1 (AID 2282945); conditions: HepG2, Attagene cis-factorial reporter mRNA, GLI element; actives raise or lower the signal
# Outline: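 Transiently transfected HepG2 cells report endogenous transcription factor activity via cis-element-driven reporter units. After 24 h compound exposure, reporter mRNA was measured by RT-PCR with capillary electrophoresis; bidirectional fitting against DMSO baseline.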
# [2] = target: Bile acid receptor (Homo sapiens) (UniProt Q96RI1); assay: ATG_IR1_CIS: Attagene CIS-FACTORIAL HepG2 Assay for human Nuclear Receptor Subfamily 1 Group H Member 4 (NR1H4), IR1 submotif (AID 2282946); conditions: IR1 reporter transcription, actives raise or lower the signal
# Bile acid receptor (Homo sapiens), sequence (Q96RI1 whole entry, looked up): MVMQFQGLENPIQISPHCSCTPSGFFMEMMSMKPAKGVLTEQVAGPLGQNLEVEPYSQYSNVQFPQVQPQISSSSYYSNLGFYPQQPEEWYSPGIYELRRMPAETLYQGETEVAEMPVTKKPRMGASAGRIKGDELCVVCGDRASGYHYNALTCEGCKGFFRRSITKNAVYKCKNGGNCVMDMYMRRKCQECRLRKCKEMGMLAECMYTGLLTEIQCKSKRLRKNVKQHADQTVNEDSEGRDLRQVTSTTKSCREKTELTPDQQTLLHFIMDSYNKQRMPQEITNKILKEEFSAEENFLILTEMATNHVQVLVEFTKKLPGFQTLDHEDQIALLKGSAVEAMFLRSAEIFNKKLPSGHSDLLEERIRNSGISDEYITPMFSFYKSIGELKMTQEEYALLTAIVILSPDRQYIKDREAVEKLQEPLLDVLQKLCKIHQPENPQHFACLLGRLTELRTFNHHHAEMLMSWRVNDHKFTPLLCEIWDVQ
# Outline: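 HepG2 cells transiently transfected with multiple cis-promoter-driven reporter units to measure endogenous transcription factor activity; 24 h exposure. Reporter mRNA read by RT-PCR, FAM labelling, HpaI digestion and capillary electrophoresis. Bidirectional fit versus DMSO.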
# [3] = ATG_GRE_CIS: Attagene CIS-FACTORIAL HepG2 Assay for human Glucocorticoid Response Elements (GRE) (AID 2282947); conditions: HepG2 GRE cis-reporter, Attagene multiplex mRNA; actives raise or lower the signal
# Outline: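 Endogenous transcription factor activity is read through cis-element reporter constructs transiently transfected into HepG2 cells. After 24 h treatment, labelled RT-PCR products are resolved by capillary electrophoresis; DMSO sets baseline for bidirectional curve fitting.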
# [4] = ATG_ISRE_CIS: Attagene CIS-FACTORIAL HepG2 Assay for human Interferon Regulatory Factor 1 (IRF1) binding to an Interferon-Stimulated Response Element (ISRE) (AID 2282948); conditions: HepG2 ISRE cis-reporter (Attagene), mRNA transcription readout; actives raise or lower the signal
# Outline: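 Quantitation relies on labelled RT-PCR fragments separated by capillary electrophoresis. Human HepG2 cells bearing cis-promoter reporter constructs were treated 24 h; DMSO served as baseline for bidirectional fitting.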
# [5] = ATG_M_32_CIS: Attagene CIS-FACTORIAL HepG2 Assay for M32 Transcription Factor (Internal Marker) (AID 2282949); conditions: HepG2 Attagene cis-factorial M32 reporter, mRNA; actives raise or lower the signal;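 further: background control marker of the multiplexed CIS panel rather than a real target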
# Outline: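 Internal background marker read-out: RT-PCR/capillary electrophoresis fluorescence of reporter transcripts from transiently transfected HepG2 cells after 24 h chemical exposure. Activity fitted bidirectionally relative to DMSO negative control.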
# [6] = ATG_M_06_CIS: Attagene CIS-FACTORIAL HepG2 Assay for M06 Transcription Factor (Internal Marker) (AID 2282950); conditions: HepG2 Attagene CIS-FACTORIAL M06 internal marker reporter; actives raise or lower the signal
# Outline: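 Terse: HepG2, transient MRTU transfection (FuGene 6), 24 h dosing; total RNA, oligo(dT) RT, PCR, FAM label, HpaI cut, capillary electrophoresis; bidirectional fit vs DMSO baseline; background-control endpoint.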
# [7] = target: Hypoxia-inducible factor 1-alpha (Homo sapiens) (UniProt Q16665); assay: ATG_HIF1a_CIS: Attagene CIS-FACTORIAL HepG2 Assay for human Hypoxia Inducible Factor 1 (HIF1A) (AID 2282951); conditions: HepG2 Attagene cis-factorial HIF1a reporter transcription; actives raise or lower the signal
# Hypoxia-inducible factor 1-alpha (Homo sapiens), sequence (Q16665 whole entry, looked up): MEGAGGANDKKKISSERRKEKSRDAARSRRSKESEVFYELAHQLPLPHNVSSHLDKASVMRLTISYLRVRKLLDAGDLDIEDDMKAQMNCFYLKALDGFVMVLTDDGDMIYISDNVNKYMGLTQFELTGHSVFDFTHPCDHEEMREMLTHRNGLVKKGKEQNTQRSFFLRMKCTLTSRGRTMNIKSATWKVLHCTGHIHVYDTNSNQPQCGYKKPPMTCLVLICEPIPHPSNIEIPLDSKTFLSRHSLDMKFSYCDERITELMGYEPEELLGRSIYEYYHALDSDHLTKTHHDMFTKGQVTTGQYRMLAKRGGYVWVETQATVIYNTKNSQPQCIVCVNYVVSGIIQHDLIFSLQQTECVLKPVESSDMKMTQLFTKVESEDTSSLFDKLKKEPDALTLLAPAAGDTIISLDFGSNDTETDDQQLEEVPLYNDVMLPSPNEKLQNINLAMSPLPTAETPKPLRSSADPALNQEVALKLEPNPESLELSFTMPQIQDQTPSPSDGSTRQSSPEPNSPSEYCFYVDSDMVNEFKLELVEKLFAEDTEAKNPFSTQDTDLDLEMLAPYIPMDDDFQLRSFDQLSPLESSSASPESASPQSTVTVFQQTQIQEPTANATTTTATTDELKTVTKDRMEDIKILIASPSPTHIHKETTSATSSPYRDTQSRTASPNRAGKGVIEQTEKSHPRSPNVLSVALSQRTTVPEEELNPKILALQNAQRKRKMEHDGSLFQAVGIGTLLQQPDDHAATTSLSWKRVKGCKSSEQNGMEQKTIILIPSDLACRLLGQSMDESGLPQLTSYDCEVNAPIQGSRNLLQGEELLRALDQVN
# Outline: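 Activity is fitted in both directions relative to DMSO. Reporter transcripts are read by RT-PCR, fluorescent primer extension and capillary electrophoresis after 24 h chemical treatment. The cells are HepG2 carrying transiently transfected cis-element-driven reporter units responding to endogenous factors.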
# [8] = target: Hepatocyte nuclear factor 6 (Homo sapiens) (UniProt Q9UBC0); assay: ATG_HNF6_CIS: Attagene CIS-FACTORIAL HepG2 Assay for human Hepatocyte Nuclear Factor 6 (HNF6) (AID 2282952); conditions: HepG2 Attagene cis-factorial HNF6 reporter transcription; actives raise or lower the signal
# Hepatocyte nuclear factor 6 (Homo sapiens), sequence (Q9UBC0 whole entry, looked up): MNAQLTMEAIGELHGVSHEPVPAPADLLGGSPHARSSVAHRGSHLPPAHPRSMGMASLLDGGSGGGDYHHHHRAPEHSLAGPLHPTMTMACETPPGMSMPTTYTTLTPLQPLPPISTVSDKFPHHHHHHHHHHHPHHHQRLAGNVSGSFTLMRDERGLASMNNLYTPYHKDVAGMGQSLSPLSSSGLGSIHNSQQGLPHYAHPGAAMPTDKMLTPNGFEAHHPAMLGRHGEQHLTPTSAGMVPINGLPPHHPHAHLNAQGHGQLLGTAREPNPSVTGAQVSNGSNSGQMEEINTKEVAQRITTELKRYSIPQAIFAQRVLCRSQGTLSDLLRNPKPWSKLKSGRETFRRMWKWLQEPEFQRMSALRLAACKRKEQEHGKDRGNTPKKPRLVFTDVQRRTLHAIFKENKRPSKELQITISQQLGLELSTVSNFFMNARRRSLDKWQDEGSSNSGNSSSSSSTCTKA
# Outline: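 Multiplexed mRNA reporter assay in transfected HepG2; 24 h dosing; RT-PCR plus capillary electrophoresis fluorescence; DMSO-referenced bidirectional curve fitting.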
# [9] = target: Heat shock factor protein 1 (Homo sapiens) (UniProt Q00613); assay: ATG_HSE_CIS: Attagene CIS-FACTORIAL HepG2 Assay for human Heat Shock Transcription Factor 1 (HSE) (AID 2282953); conditions: HepG2 HSE cis-reporter, Attagene RNA transcription; actives raise or lower the signal
# Heat shock factor protein 1 (Homo sapiens), sequence (Q00613 whole entry, looked up, the tested form may be a part): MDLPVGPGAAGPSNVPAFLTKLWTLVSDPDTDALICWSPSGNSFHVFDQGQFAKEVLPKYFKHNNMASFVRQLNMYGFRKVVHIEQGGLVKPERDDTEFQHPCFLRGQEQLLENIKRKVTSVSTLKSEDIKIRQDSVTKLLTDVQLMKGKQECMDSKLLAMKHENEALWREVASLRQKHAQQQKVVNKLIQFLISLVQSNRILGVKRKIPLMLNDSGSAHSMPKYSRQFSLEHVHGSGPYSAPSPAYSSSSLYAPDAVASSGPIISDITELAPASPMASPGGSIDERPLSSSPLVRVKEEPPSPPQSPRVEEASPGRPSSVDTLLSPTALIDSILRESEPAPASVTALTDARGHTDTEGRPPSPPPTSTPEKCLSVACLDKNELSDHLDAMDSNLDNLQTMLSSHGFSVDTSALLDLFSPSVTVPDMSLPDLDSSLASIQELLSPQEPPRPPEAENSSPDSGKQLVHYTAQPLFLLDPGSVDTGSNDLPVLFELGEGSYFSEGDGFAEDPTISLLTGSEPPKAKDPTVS
# Outline: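 Read-out: fluorescence of reporter-specific RT-PCR fragments separated by capillary electrophoresis. HepG2 carrying transfected cis-element reporter units; 24 h dosing; activity fitted in both directions relative to DMSO baseline.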
# [10] = ATG_MRE_CIS: Attagene CIS-FACTORIAL HepG2 Assay for human Metal Responsive Element (MRE) (AID 2282954); conditions: HepG2 MRE cis-reporter transcription, Attagene multiplex; actives raise or lower the signal
# Outline: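 Fluorescent reporter fragments separated by capillary electrophoresis give mRNA induction for the MRE unit after 24 h treatment of transfected HepG2 cells. Endogenous transcription-factor activity is read; DMSO serves as negative control and baseline.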
# [11] = ATG_PXRE_CIS: Attagene CIS-FACTORIAL HepG2 Assay for human Pregnane X Receptor Element (PXRE) (AID 2282957); conditions: HepG2 Attagene CIS-FACTORIAL PXRE reporter, mRNA; actives raise or lower the signal
# Outline: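 Cells: HepG2, transiently transfected reporter units under cis promoter control. Exposure: 24 h. Detection: reporter mRNA via RT-PCR/CE fluorescence; bidirectional fitting, DMSO-referenced.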
# [12] = ATG_RORE_CIS: Attagene CIS-FACTORIAL HepG2 Assay for human RAR-related Orphan Receptor Element (RORE) (AID 2282959); conditions: HepG2 Attagene cis-factorial RORE reporter, mRNA; actives raise or lower the signal
# Outline: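 RORE reporter transcripts reflecting endogenous factor activity were read after 24 h compound exposure of transfected HepG2 cells, using reverse transcription, PCR, fluorescent labelling and capillary electrophoresis sizing. Gain or loss fitted against DMSO.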
# [13] = ATG_Sox_CIS: Attagene CIS-FACTORIAL HepG2 Assay for human SRY-box transcription factor (SOX) (AID 2282960); conditions: HepG2 Attagene cis-factorial SOX reporter, mRNA; actives raise or lower the signal
# Outline: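 Reporter transcripts, measured by RT-PCR and capillary electrophoresis of labelled fragments, report endogenous SOX transcription factor activity. Transiently transfected human HepG2 cells receive chemical for 24 h; changes in either direction are fitted relative to DMSO.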
# [14] = target: Transcription factor Sp1 (Homo sapiens) (UniProt P08047); assay: ATG_Sp1_CIS: Attagene CIS-FACTORIAL HepG2 Assay for human Specificity Protein 1 (Sp1) (AID 2282961); conditions: HepG2 Sp1 cis-reporter transcription, actives raise or lower the signal
# Transcription factor Sp1 (Homo sapiens), sequence (P08047 whole entry, looked up): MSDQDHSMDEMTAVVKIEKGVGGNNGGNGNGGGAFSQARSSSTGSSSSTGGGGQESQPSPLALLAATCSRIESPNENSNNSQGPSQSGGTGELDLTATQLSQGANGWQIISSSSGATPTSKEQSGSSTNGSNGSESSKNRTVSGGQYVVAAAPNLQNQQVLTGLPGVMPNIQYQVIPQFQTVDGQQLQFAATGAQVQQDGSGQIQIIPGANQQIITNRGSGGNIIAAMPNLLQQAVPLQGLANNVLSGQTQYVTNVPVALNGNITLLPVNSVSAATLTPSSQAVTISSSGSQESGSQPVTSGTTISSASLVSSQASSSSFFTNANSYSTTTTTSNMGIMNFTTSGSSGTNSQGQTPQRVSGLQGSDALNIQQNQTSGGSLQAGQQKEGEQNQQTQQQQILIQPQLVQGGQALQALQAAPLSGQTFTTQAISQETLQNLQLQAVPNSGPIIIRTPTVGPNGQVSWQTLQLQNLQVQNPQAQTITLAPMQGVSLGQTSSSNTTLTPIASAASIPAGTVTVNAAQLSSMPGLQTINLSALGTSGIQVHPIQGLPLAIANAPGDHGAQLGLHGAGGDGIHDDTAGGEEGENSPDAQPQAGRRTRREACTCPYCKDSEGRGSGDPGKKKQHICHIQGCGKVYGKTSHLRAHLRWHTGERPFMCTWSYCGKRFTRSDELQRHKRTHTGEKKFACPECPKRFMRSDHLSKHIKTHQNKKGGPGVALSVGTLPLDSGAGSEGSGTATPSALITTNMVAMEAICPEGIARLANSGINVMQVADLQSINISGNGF
# Outline: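 Read-out is reporter transcript level, measured by RT-PCR and fluorescent capillary electrophoresis after 24 h chemical treatment. System: transiently transfected HepG2 cells reporting endogenous transcription factor activity; gain or loss fitted against DMSO baseline.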
# [15] = ATG_SREBP_CIS: Attagene CIS-FACTORIAL HepG2 Assay for human Sterol Regulatory Element Binding (SREBP) (AID 2282962); conditions: HepG2 Attagene cis-factorial SREBP reporter, mRNA; actives raise or lower the signal
# Outline: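 Twenty-four hours after chemical dosing of transfected HepG2 cultures, reporter RNA was converted to cDNA, amplified, end-labelled with 6-FAM and resolved by capillary electrophoresis. Responses were fitted relative to DMSO.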
# [16] = target: Signal transducer and activator of transcription 3 (Homo sapiens) (UniProt P40763); assay: ATG_STAT3_CIS: Attagene CIS-FACTORIAL HepG2 Assay for human Signal Transducer and Activator of Transcription 3 (STAT3) (AID 2282963); conditions: HepG2, Attagene cis-factorial STAT3 reporter transcription; actives raise or lower the signal
# Signal transducer and activator of transcription 3 (Homo sapiens), sequence (P40763 whole entry, looked up): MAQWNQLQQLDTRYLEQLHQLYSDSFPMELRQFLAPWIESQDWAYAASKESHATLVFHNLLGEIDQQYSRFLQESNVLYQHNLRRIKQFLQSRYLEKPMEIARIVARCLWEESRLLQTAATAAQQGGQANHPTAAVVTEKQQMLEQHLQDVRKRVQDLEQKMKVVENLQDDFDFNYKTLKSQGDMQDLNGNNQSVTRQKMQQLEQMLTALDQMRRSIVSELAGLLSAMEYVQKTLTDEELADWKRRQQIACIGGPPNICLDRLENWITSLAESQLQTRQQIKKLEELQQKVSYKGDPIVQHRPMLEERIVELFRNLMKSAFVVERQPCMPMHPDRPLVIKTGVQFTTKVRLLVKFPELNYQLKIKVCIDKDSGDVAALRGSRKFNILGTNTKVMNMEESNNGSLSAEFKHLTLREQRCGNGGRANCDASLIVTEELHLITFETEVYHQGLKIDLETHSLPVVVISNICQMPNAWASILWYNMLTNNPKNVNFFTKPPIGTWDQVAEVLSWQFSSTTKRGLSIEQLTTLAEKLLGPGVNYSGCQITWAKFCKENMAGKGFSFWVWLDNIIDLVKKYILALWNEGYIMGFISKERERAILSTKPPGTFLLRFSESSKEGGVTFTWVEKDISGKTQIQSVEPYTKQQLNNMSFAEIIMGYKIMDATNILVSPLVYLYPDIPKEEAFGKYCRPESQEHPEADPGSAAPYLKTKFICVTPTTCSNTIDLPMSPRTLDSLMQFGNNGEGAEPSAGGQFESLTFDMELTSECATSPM
# Outline: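 Values derive from bidirectional fits relative to DMSO of reporter mRNA levels, measured by RT-PCR with capillary electrophoresis, in HepG2 cells carrying transiently transfected cis-regulated reporter units and exposed 24 h.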
# [17] = ATG_TA_CIS: Attagene CIS-FACTORIAL HepG2 Assay for human TA Basal Promoter (AID 2282964); conditions: HepG2 Attagene CIS-factorial TA basal promoter reporter; actives raise or lower the signal
# Outline: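 Transfected HepG2, 24 h compound exposure; RNA → RT-PCR → FAM primer extension → HpaI cut → CE fluorescence. Gain/loss-of-signal fitted against DMSO negative control. Background-control readout.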
# [18] = ATG_PBREM_CIS: Attagene CIS-FACTORIAL HepG2 Assay for human Phenobarbital-responsive Enhancer Module (PBREM) (AID 2282955); conditions: HepG2 PBREM cis-reporter, Attagene multiplexed transcription; actives raise or lower the signal
# Outline: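 Endogenous transcription factor activity was read from reporter transcripts in transiently transfected human HepG2 liver cells after 24 h dosing. RT-PCR products were fluorescently labelled, HpaI-cut and sized by capillary electrophoresis; activity fitted bidirectionally against DMSO baseline.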
# [19] = target: Paired box protein Pax-6 (Homo sapiens) (UniProt P26367); assay: ATG_Pax6_CIS: Attagene CIS-FACTORIAL HepG2 Assay for human Paired Box 6 (PAX6) (AID 2282956); conditions: HepG2 CIS-FACTORIAL PAX6 reporter transcription, RNA readout; actives raise or lower the signal
# Paired box protein Pax-6 (Homo sapiens), sequence (P26367 whole entry, looked up): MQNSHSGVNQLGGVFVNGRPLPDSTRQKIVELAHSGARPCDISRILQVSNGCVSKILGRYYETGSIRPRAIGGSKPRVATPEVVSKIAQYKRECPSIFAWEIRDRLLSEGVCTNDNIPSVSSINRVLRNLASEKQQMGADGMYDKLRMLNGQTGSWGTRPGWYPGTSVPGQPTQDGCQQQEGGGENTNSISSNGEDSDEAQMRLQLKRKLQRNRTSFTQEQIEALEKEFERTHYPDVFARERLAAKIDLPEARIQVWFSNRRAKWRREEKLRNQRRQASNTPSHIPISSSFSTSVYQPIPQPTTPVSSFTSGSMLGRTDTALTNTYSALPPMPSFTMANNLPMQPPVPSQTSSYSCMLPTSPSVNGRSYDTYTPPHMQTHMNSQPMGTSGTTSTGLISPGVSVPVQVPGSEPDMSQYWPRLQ
# Outline: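 After twenty-four hours of chemical exposure, transfected HepG2 cells are harvested for RNA. Cis-promoter reporter transcripts are amplified, fluorescently labelled and sized by capillary electrophoresis, with gain and loss of signal scored against DMSO.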
# [20] = ATG_PPRE_CIS: Attagene CIS-FACTORIAL HepG2 Assay for human Peroxisome Proliferator-activated Response Element (PPRE) (AID 2282958); conditions: HepG2 PPRE cis-element reporter, Attagene transcription factor profiling; actives raise or lower the signal
# Outline: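 Endogenous PPRE-driven transcription is measured in HepG2 cells carrying transfected multi-reporter constructs. Reporter transcripts are quantified by RT-PCR, HpaI digestion and capillary electrophoresis 24 h after dosing. DMSO baseline, bidirectional fit.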
smiles,measurement,setting,value
c1ccc2c(c1)Cc1ccccc1-2,outcome,[1],inactive
same,outcome,[2],inactive
same,outcome,[3],inactive
same,outcome,[4],inactive
same,outcome,[5],inactive
same,outcome,[6],inactive
same,outcome,[7],inactive
same,outcome,[8],inactive
same,outcome,[9],inactive
same,outcome,[10],inactive
same,AC50,[11],72.4 µM (active)
same,outcome,[12],inactive
same,outcome,[13],inactive
same,outcome,[14],inactive
same,outcome,[15],inactive
same,outcome,[16],inactive
same,outcome,[17],inactive
CCCCCCCCOC(=O)CCCCCCCCC(=O)OCCCCCCCC,outcome,[1],inactive
same,outcome,[2],inactive
same,outcome,[3],inactive
same,outcome,[4],inactive
same,outcome,[5],inactive
same,outcome,[6],inactive
same,outcome,[7],inactive
same,outcome,[8],inactive
same,outcome,[9],inactive
same,outcome,[10],inactive
same,outcome,[18],inactive
same,outcome,[19],inactive
same,outcome,[11],inactive
same,outcome,[20],inactive
same,outcome,[12],inactive
same,outcome,[13],inactive
same,outcome,[14],inactive
same,outcome,[15],inactive
same,outcome,[16],inactive
same,outcome,[17],inactive
CN1CCN(c2ccccc2/C=C2\SCCN(c3ccc(Cl)c(Cl)c3)C2=O)CC1,outcome,[1],inactive
same,outcome,[2],inactive
same,outcome,[3],inactive
same,outcome,[4],inactive
same,outcome,[5],inactive
same,outcome,[7],inactive
same,outcome,[8],inactive
same,outcome,[9],inactive
same,outcome,[10],inactive
same,outcome,[18],inactive
same,outcome,[19],inactive
same,AC50,[11],2.88 µM (active)
same,outcome,[20],inactive
same,outcome,[12],inactive
same,outcome,[13],inactive
same,outcome,[14],inactive
same,AC50,[15],5.37 µM (active)
same,outcome,[16],inactive
same,outcome,[17],inactive
CC(C)(C)c1cccc(C(C)(C)C)c1O,outcome,[1],inactive
same,outcome,[2],inactive
same,outcome,[3],inactive
same,AC50,[4],162 µM (active)
same,outcome,[5],inactive
same,outcome,[6],inactive
same,AC50,[7],173 µM (active)
same,outcome,[8],inactive
same,outcome,[9],inactive
same,AC50,[10],158 µM (active)
same,outcome,[18],inactive
same,AC50,[19],162 µM (active)
same,outcome,[11],inactive
same,outcome,[20],inactive
same,outcome,[13],inactive
same,AC50,[14],165 µM (active)
same,outcome,[15],inactive
same,outcome,[16],inactive
same,outcome,[17],inactive
COc1cc(CCC(=O)CC(=O)CCc2ccc(O)c(OC)c2)ccc1O,outcome,[1],inactive
same,outcome,[2],inactive
same,outcome,[3],inactive
same,outcome,[4],inactive
same,outcome,[5],inactive
same,outcome,[6],inactive
same,outcome,[7],inactive
same,outcome,[8],inactive
same,outcome,[9],inactive
same,AC50,[10],76.4 µM (active)
same,outcome,[18],inactive
same,outcome,[19],inactive
same,AC50,[11],8.44 µM (active)
same,outcome,[20],inactive
same,outcome,[12],inactive
same,outcome,[13],inactive
same,outcome,[14],inactive
same,outcome,[15],inactive
same,outcome,[16],inactive
same,outcome,[17],inactive
Cc1cc(C)c(O)c(C)c1,outcome,[1],inactive
same,outcome,[2],inactive
same,outcome,[3],inactive
same,outcome,[4],inactive
same,outcome,[5],inactive
same,outcome,[6],inactive
same,outcome,[7],inactive
same,outcome,[8],inactive
same,outcome,[9],inactive
same,outcome,[10],inactive
same,outcome,[18],inactive
same,outcome,[19],inactive
same,outcome,[11],inactive
same,outcome,[20],inactive
same,outcome,[12],inactive
same,outcome,[13],inactive
same,outcome,[14],inactive
same,outcome,[15],inactive
same,outcome,[16],inactive
same,outcome,[17],inactive
